Test [1] is described as follows: NCI Yeast Anticancer Drug Screen. Data for the rad50 strain (AID 155).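 Also: 0% = growth of vehicle-only cultures of the same strain.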 The conditions noted are these: S. cerevisiae rad50 strain growth inhibition; at 50.0 µM; hits give high values. In outline:
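Compounds were tested on a yeast strain with an engineered DNA damage repair alteration; the reported value is growth inhibition normalised to vehicle treatment.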

Test [2] is described as follows: NCI Yeast Anticancer Drug Screen. Data for the mec2-1 strain (AID 157). Conditions: S. cerevisiae mec2-1 strain, at 50.0 µM, hits give high values. In a few lines:
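Vehicle-treated cultures served as reference for growth inhibition of compound-exposed mec2-1 yeast.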

Test [3] can be described thus: NCI Yeast Anticancer Drug Screen. Data for the sgs1 mgt1 strain (AID 161).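 Also: 0% = growth of cultures given vehicle only.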 The conditions noted are these: S. cerevisiae sgs1 mgt1 strain, at 50.0 µM, hits give high values. In a few lines: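 Inhibition of yeast growth, normalised to vehicle-treated controls, is reported for a strain bearing genetic alterations in DNA damage repair.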
The nature of test [4]: NCI Yeast Anticancer Drug Screen. Data for the cln2 rad14 strain (AID 165).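 Also: 0% = growth equal to vehicle treated cultures.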 Conditions: S. cerevisiae cln2 rad14 strain, at 50.0 µM, hits give high values. In outline:
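Each compound was tested on cln2 rad14 yeast. Inhibition of growth was calculated against vehicle-exposed controls.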

Test [5] in a line: NCI Yeast Anticancer Drug Screen. Data for the bub3 strain (AID 167). The conditions noted are these: S. cerevisiae bub3 mutant strain, at 50.0 µM, hits give high values. In a few lines: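 Growth of a checkpoint-deficient yeast mutant is measured after compound exposure. Values represent inhibition relative to vehicle.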
The nature of test [6]: NCI Yeast Anticancer Drug Screen. Data for the mlh1 rad18 strain (AID 175). The conditions noted are these: S. cerevisiae mlh1 rad18 strain growth inhibition; at 50.0 µM; hits give high values. In a few lines: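 Vehicle-treated cultures served as the reference for growth inhibition in a yeast strain carrying DNA damage repair alterations exposed to each compound.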

Data on 38 compounds can be found in PubChem BioAssay (NCI).

The structures appear in SMILES notation. Compounds without any hit were thinned out: in the full panel of roughly 79,000, 15% have a hit. Values without a mark were called inactive. The source made the active and inactive calls. Rule as the data show it: active = growth inhibition above about 70%; inactive = the rest.

Regarding `N/C(=N\N=C\c1c[nH]c2cc(C(F)(F)F)ccc2c1=O)NO`, the growth inhibition in test [1] is -10.9%; in test [2], -7.45%; in test [3], 28.4%; in test [4], 11.1%; in test [5], 2.9%; in test [6] it was 2.25%.

Regarding `COC(=O)CC1(C(=O)OC)OC(=O)c2ccccc2N1C` (stereo not drawn), the growth inhibition in test [1] was 8.2%; in test [2], 12%; in test [3], 19.9%; in test [4], -24.6%; in test [5], -8.35%; in test [6] it was 12.3%.

Regarding `O=C1c2cc([N+](=O)[O-])ccc2-c2c(I)cccc21`, the growth inhibition in test [1] was 4.25%; in test [2] it was 2.7%; in test [3], -5.35%; in test [4] it was 5.75%; in test [5], -9.25%; in test [6], -6.45%.

For the compound `COc1cccc(/C=C2/C(=O)N(c3ccc([N+](=O)[O-])cc3)N=C2C)c1`, the growth inhibition in test [1] is 34.5%; in test [2], 5.1%; in test [3] it was 37.9%; in test [4], 11.9%; in test [5], 14.3%; in test [6], 43.9%.

In the case of `CCCC(=O)NS(=O)(=O)c1ccc(C)cc1`, the growth inhibition in test [1] is 2.85%; in test [2], 7.3%; in test [3], 3.45%; in test [4], -24.9%; in test [5] it was 0.25%; in test [6], 5.75%.

Regarding `Cc1cc(=O)c2ccccc2o1`, the growth inhibition was -5.15% in test [1]; -7.75% in test [2]; -1.3% in test [3]; -0.1% in test [4]; -18.9% in test [5]; -13.7% in test [6].

Regarding `C#CCC[N+](C)(C)C`, the growth inhibition in test [1] was -0.75%; in test [2] it was -12.5%; in test [3], -5.2%; in test [4] it was 11.2%; in test [5] it was -7.45%; in test [6], 4.55%.

Take `COCCCC(NC(=O)C(CC(C)C)NC(=O)OCc1ccc(OC)cc1)C(N)=O` (stereo not drawn): the growth inhibition in test [1] is -12.9%; in test [2] it was -21.4%; in test [3], -22.9%; in test [4], 4.2%; in test [5] it was -12.1%; in test [6] it was 4.2%.

For the compound `NC1=NS(=O)(=O)Nc2nc(-c3ccc(Cl)cc3)c(-c3ccc(Cl)cc3)nc21`, the growth inhibition in test [1] was -16.6%; in test [2], -17.2%; in test [3], -25%; in test [4], 3.45%; in test [5], -22%; in test [6], -24.8%.

Consider `NC1(C(=O)OCc2ccccc2)CCCC1`, for which the growth inhibition in test [1] was 18.6%; in test [2], -5.45%; in test [3] it was -14.1%; in test [4] it was 1.9%; in test [5], -1.7%; in test [6], 37.9%.

Turning to `COc1ccc(C=O)c(C(=O)O)c1OC`, the growth inhibition was -7.7% in test [1]; -52.9% in test [2]; -2.8% in test [3]; 17.2% in test [4]; -20.2% in test [5]; -3.7% in test [6].

Regarding `O=C(O)C1CC(Cl)C(O)C(Cl)C1` (stereo not drawn), the growth inhibition was -6.9% in test [1]; 8.4% in test [2]; 8.95% in test [3]; -56.3% in test [4]; -6.65% in test [5]; 9% in test [6].

As to `CC12CC3C(CC1SCC(=O)O2)C3(C)C` (stereo not drawn), the growth inhibition is -27.2% in test [1]; -1.1% in test [2]; -44.8% in test [3]; 1.4% in test [4]; -25.1% in test [5]; -26.2% in test [6].

As for `O=S1(=O)C(c2ccccc2)C(N2CCCCC2)C1C1CC2c3ccccc3C1c1ccccc12` (stereo not drawn), the growth inhibition was 19.5% in test [1]; 32.6% in test [2]; 2.9% in test [3]; -28% in test [4]; 28.9% in test [5]; 30.2% in test [6].

In the case of `CCOCC(OCC)OCC`, the growth inhibition was -4.1% in test [1]; 0.45% in test [2]; -2.55% in test [3]; 22.9% in test [4]; -5.45% in test [5]; 6.7% in test [6].

As to `CCC(=O)OCCC(C)C`, the growth inhibition was 35.4% in test [1]; 12.2% in test [2]; 6.85% in test [3]; -22.1% in test [4]; 19.9% in test [5]; 17.4% in test [6].

Consider `Cc1ncc(CSC(=N)N)n1Cc1ccccc1`, for which the growth inhibition is -33.6% in test [1]; -11.4% in test [2]; -6.55% in test [3]; -17.6% in test [4]; -11.1% in test [5]; -23.9% in test [6].

As to `CC(=O)NC1=N/C(=C\c2ccc(Cl)cc2)C(=O)N1/C=C1\C(=O)Oc2ccccc2C1=O`, the growth inhibition in test [1] was 50%; in test [2], 13.9%; in test [3], 24.9%; in test [4], 26%; in test [5], 49.7%; in test [6], 41.9%.

For `CC(C)=C(CSC#N)S(=O)(=O)c1ccc(C)cc1`, the growth inhibition in test [1] is 0.45%; in test [2] it was 14.2%; in test [3], 7.1%; in test [4] it was -5.1%; in test [5], 36.9%; in test [6], 14.7%.

As to `COC(=O)c1cc2c(cc1CC(Cc1ccc3c(c1)CCC3)C(=O)OC)CCC2` (stereo not drawn), the growth inhibition in test [1] is 27.9%; in test [2], 1.25%; in test [3], -21.6%; in test [4] it was -34.1%; in test [5], 3.95%; in test [6] it was -4.65%.

With `COCCC(N)C(=O)O` (stereo not drawn), the growth inhibition in test [1] is 6%; in test [2], -13.3%; in test [3], -15%; in test [4] it was -22.8%; in test [5] it was -11.6%; in test [6], 2.65%.

Consider `COc1cc(C(=O)O)c(C(=O)O)cc1OC`, for which the growth inhibition is 2.6% in test [1]; 21.4% in test [2]; 20.5% in test [3]; -29.1% in test [4]; 2.45% in test [5]; 0.5% in test [6].

For the compound `S=C(Nc1ccc2c(c1)Cc1ccccc1-2)Nc1ccc2c(c1)Cc1ccccc1-2`, the growth inhibition in test [1] is 25.8%; in test [2], 18.9%; in test [3] it was -39.7%; in test [4], -12.7%; in test [5], 27%; in test [6], 31%.

For `CN1C(C(=O)Nc2ccccn2)=C(O)c2ccccc2S1(=O)=O`, the growth inhibition in test [1] is 5%; in test [2], 15.5%; in test [3], 5.1%; in test [4], 0.9%; in test [5] it was -1.75%; in test [6], 8.25%.

As to `O=S(=O)(c1ccc(Br)cc1)C(F)(F)F`, the growth inhibition is 11.1% in test [1]; 10% in test [2]; 0.1% in test [3]; 2.6% in test [4]; 12.7% in test [5]; 5.15% in test [6].

On to `O=C(c1ccc(Cl)cc1)N(C(=S)N1CCN(c2ccccn2)CC1)C1CCCCC1`, for which the growth inhibition is 4.5% in test [1]; 13.7% in test [2]; 15.3% in test [3]; 6.85% in test [4]; -16.6% in test [5]; 19.4% in test [6].

As for `NCC(=O)NC1(C(=O)NCC(=O)O)CCCC1`, the growth inhibition was -2.45% in test [1]; -2.2% in test [2]; -20.9% in test [3]; -13.9% in test [4]; 6.5% in test [5]; 1.3% in test [6].

As to `O=C(Cn1c(C(=O)c2ccccc2)nc2ccccc21)c1ccccc1`, the growth inhibition in test [1] was -39.2%; in test [2] it was -16.6%; in test [3], -32.8%; in test [4], -8.95%; in test [5], -16.4%; in test [6] it was -18%.

Regarding `O=c1cc(O)n2ncnc2[nH]1`, the growth inhibition in test [1] is -4.3%; in test [2], -23.6%; in test [3], -21.8%; in test [4], 3.05%; in test [5], -12.6%; in test [6], 9%.

Consider `C[C@@H](CC(=O)O)OC1OC(COC(=O)C(C)(C)C)C(OC(=O)C(C)(C)C)C(OC(=O)C(C)(C)C)C1OC(=O)C(C)(C)C` (stereo partly drawn), for which the growth inhibition in test [1] is 4.25%; in test [2] it was -45.1%; in test [3], -17.7%; in test [4], 7%; in test [5] it was -15.5%; in test [6] it was 85.8% (active).

Turning to `COc1ccccc1Nc1nc(NNC(=O)Cc2ccccc2)nc(NNC(=O)c2ccncc2)n1`, the growth inhibition is 27.4% in test [1]; 36.2% in test [2]; 25.3% in test [3]; 17.6% in test [4]; 22.7% in test [5]; 25.6% in test [6].

For `COc1ccc(N2C(=O)C3C=CC(n4[nH]c(=O)n(Cc5ccccc5)c4=O)CC3C2=O)cc1` (stereo not drawn), the growth inhibition in test [1] is 6.6%; in test [2], 1.8%; in test [3] it was -0.9%; in test [4], -20.9%; in test [5], 8.4%; in test [6] it was -25.6%.

Consider `O=[N+]([O-])c1ccc2nc(-c3ccccn3)c(-c3ccccn3)nc2c1`, for which the growth inhibition is 43.9% in test [1]; 18.4% in test [2]; 42.6% in test [3]; 18.1% in test [4]; 47.5% in test [5]; 41% in test [6].

Turning to `CC(C)=CC(=O)OC1C2C(C)=CC(=O)C(O)C2(C)C2C3(O)OCC24C(CC(=O)OC14)C(C)C3O` (stereo not drawn), the growth inhibition is 91.6% (active) in test [1]; 92.4% (active) in test [2]; 91.5% (active) in test [3]; 91% (active) in test [4]; 90.8% (active) in test [5]; 91.2% (active) in test [6].

As for `O=C1CC[C@H](NC(=O)Cc2ccccc2)C(=O)N1`, the growth inhibition in test [1] is -11.8%; in test [2] it was -6.55%; in test [3], -14.4%; in test [4] it was 6.35%; in test [5], -11.9%; in test [6], -13.6%.

Take `CCOC(O)(NC(=O)C(C(F)(F)F)C(F)(F)F)C(F)(F)F` (stereo not drawn): the growth inhibition in test [1] was 6.05%; in test [2] it was -18.1%; in test [3], -33.4%; in test [4], -9.45%; in test [5] it was -12.4%; in test [6] it was -26.9%.

Take `CN(C)Cc1cc(N=Nc2ccc(Cl)cc2)ccc1O`: the growth inhibition is 26.9% in test [1]; 7.3% in test [2]; 19.4% in test [3]; 14.8% in test [4]; 36.5% in test [5]; 46.3% in test [6].

As to `O=C1NC(=O)C(c2ccccc2)(c2ccsc2)N1` (stereo not drawn), the growth inhibition was 12.3% in test [1]; -4.3% in test [2]; 1.95% in test [3]; 10.6% in test [4]; 1% in test [5]; 13.6% in test [6].
